The campaign covered roughly 320,000 compounds. About 620 (0.19%) were called active. Roughly 6% stayed inconclusive and do not appear here. This is one part of a sample in which actives are shown more often than they occur. No stated cut-off is given here; in the data, active means activation above about 80%; inconclusive means between about 30% and that limit; inactive means weaker than that.

Chain of Transient receptor potential cation channel subfamily V member 1 (Homo sapiens) (Q8NER1 whole entry, looked up): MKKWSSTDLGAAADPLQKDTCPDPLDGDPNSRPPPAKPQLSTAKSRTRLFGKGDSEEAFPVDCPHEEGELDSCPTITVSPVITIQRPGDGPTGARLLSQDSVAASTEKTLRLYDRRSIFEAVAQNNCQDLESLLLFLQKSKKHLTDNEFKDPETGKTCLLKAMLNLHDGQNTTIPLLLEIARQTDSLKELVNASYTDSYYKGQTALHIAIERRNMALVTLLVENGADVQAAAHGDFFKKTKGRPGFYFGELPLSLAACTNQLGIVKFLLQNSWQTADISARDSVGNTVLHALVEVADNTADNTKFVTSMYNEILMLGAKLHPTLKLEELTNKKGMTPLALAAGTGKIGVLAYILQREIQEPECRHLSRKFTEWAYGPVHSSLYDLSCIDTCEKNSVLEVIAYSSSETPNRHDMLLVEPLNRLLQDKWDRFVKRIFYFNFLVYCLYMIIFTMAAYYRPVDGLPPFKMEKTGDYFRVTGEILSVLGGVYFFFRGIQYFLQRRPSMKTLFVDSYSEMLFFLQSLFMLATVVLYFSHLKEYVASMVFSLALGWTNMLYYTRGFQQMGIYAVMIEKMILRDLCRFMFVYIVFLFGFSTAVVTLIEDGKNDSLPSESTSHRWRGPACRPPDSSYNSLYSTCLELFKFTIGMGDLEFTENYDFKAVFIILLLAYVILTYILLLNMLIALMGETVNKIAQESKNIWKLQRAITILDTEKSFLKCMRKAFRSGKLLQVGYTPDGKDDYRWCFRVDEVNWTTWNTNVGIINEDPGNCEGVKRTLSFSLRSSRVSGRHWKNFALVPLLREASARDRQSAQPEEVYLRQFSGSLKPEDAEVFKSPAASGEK

For the assay, the target named is Transient receptor potential cation channel subfamily V member 1 (Homo sapiens) (UniProt Q8NER1). The experiment in a line: HTS Assay for Compounds that Act as Agonists of the Vanilloid Receptor 1. Further: 0% is about no effect. The following applies: TRPV1-expressing cells, Fluo-8 calcium influx, agonist mode; at 8.33 µM; hits give high values. An excerpt:
The transient receptor potential ion channel, family V, number 1, (TRPV1) is one of the most important molecular transducers of painful stimuli and a potential target for analgesic drug development. Although recent clinical trials with orthosteric antagonists have not produced a successful drug because of a hyperthermia side effect and their tendency to block thermal noxious pain, this ion channel is undeniably well placed in the pain pathway, and the idea of blocking pain signals before they enter the CNS is an excellent concept and of proven efficacy when TRPV1 agonists are used. We propose a new approach involving allosteric modulation to impose an activity-dependent constraint within the context of inflammation and tissue damage that would alter the responsiveness of the channel in a way that an orthosteric vanilloid antagonist cannot achieve. We believe that the allosteric modulator approach has not been explored for this target. The main goal of this proposal is to identify additional, new, potent allosteric modulators of TRPV1 that can be used to investigate TRPV1 function. Our recent report provides evidence of proof of concept, but the compounds are just at the edge of utility in terms of potency. […] The question of whether they can be used as analgesic agents is complex, but if suitable compounds are identified then testing for analgesic properties will be conducted. NIH Chemical Genomics Center [NCGC] NIH Molecular Libraries Probe Centers Network [MLPCN] MLPCN Grant: MH089480-1A1 Assay Submitter (PI): Michael Iadarola, National Institute of Dental and Cranofacial Research
Upon TRPV1 activation in TRPV1 cells, the channel opens and extracellular cations flow through the channel into the cytosol. A calcium binding dye (Fluo-8) becomes fluorescent when bound to calcium. This dye is pre-loaded into cells and is used as a marker for calcium influx. The amount of accumulated calcium is precisely quantified using the FDSS kinetic reader and the calcium dye. For the HTS assay, freshly prepared cells are plated at a density of 2000/well in 3 ul medium in 1536-well plates and cultured overnight at 35.5C. Cells will be loaded with 1 ul of the homogeneous calcium dye (ABD Bioquest) at room temperature for 40 to 90 minutes. Plates will be loaded into the FDSS kinetic reader and a 1 sec / cycle for 10 second baseline signal will be measured. Compound library will then be added with a pintool at 23 nl and measured kinetically for 3 minutes. This portion of the read is considered the agonist portion of the screen. Following the 3 minutes of incubation, an on board pipettor will deliver 1 ul of capsaicin for a final concentration equal to the EC20. Signal will be measured kinetically for an additional 2 minutes. This portion of the read is considered the allosteric enhancer portion of the screen. The FDSS reader has a standard filter set capable of measuring calcium bound Fluo-8 (ex=480 and em=520 nm).
With `CN(C)c1ccc(/C=C/C(=O)c2ccc(C(C)(C)C)cc2)cc1[N+](=O)[O-]`, the activation was -0.491% (inactive).
`CC(NC(=O)COC(=O)c1cc(=O)[nH]c2ccccc12)c1ccccc1` (centres undefined): the activation is 3.95% (inactive).
On to `Cc1csc(=O)n1CCC(=O)OCC(=O)NNC(=O)c1ccc(Br)cc1`, for which the activation is 2.91% (inactive).
As to `CCOc1cc(NC(=O)Nc2ccccc2)c(OCC)cc1NC(=O)CC`, the activation was 3.84% (inactive).
Then `C/C(=N\NC(=O)c1cccc(N2CCCC2=O)c1)c1ccc(N)cc1`, with -0.551% (inactive); and `O=C(COc1ccccc1Cl)N1N=C(c2cccs2)CC1c1ccco1` (centres undefined), with 17.2% (inactive).
Then `COc1ccc(CCC(=O)N2CCN(S(=O)(=O)c3ccc(OC)cc3)CC2)cc1`, with 16.4% (inactive); and `COc1cc(C(=O)NCC(c2ccco2)N2CCCC2)ccc1OCc1ccccc1` (centres undefined), with 3.05% (inactive).
As for `COc1ccc(NC(=O)Cn2cc(C(=O)c3ccncc3)c(=O)c3cc(C)ccc32)cc1Cl`, the figure is 3.63% (inactive).
In the case of `CN(C)C(=O)c1ccc(NC(=O)COC(=O)c2cc3c(s2)CCCCC3)cc1`, the activation is 1.68% (inactive).
As for `Cc1ccc2c(CN3CCN(S(=O)(=O)c4ccccc4C(F)(F)F)CC3)cc(=O)oc2c1`, the figure is 4.46% (inactive).
Then `Cc1csc(NC(=O)C2CCN(S(=O)(=O)c3ccccc3)CC2)n1`, with 0.443% (inactive); and `O=C(c1ccc(Cl)c(S(=O)(=O)N2CCCCCC2)c1)N1CCN(c2ccc(O)cc2)CC1`, with 13.5% (inactive); and `S=C(NNC(=S)NC1CC2CCC1C2)NC1CC2C=CC1C2` (centres undefined), with 3.31% (inactive).
Then `C=C1CCC(N(O)c2cc(C)on2)C(=C)CCC2C1CC2(C)C` (centres undefined), with 13.2% (inactive); and `Cc1ccccc1S(=O)(=O)N1[C@@H](c2cccc(Cl)c2)C(C(=O)O)=CC[C@H]1c1ccc(Cl)cc1`, with -4.35% (inactive).
Turning to `O=C(Nc1cc(-c2ccccc2)nn1-c1ccccc1F)c1ccc([N+](=O)[O-])cc1`, the activation was -1.91% (inactive).
As for `CCCCn1c(N)c(N(CCC(C)C)C(=O)COC(=O)c2cccnc2OCC)c(=O)[nH]c1=O`, the figure is 1.64% (inactive); as for `O=C(Nc1cccc2cccnc12)C(F)(F)F`, -6.93% (inactive).
Then `CC1Cc2ccccc2N1S(=O)(=O)c1cccc(C(=O)NCC(c2ccco2)N2CCCC2)c1` (centres undefined), with 0.253% (inactive).
Then `COc1ccc(C(=O)N2CCN(c3ncccn3)CC2)cc1S(=O)(=O)N1CCOCC1`, with 4.11% (inactive).
Consider `CC(C)c1ccc(NC(=S)NC2CC3C=CC2C3)cc1` (centres undefined), for which the activation was 88.8% (active).
As for `COc1ccc(NS(=O)(=O)c2cc(NC(=O)COc3ccccc3F)ccc2OC)cc1`, the figure is 0.255% (inactive).
Then `COC(=O)c1ccc(CSc2ccc(S(=O)(=O)N3CCCCC3)cn2)cc1`, with 6.26% (inactive); and `O=C(Nc1ccncc1)c1cc(-c2ccccn2)nc2ccc(Br)cc12`, with 0.349% (inactive); and `C/C(=N\NC(=S)Nc1ccc(C)cc1)c1cc2ccccc2o1`, with 4.04% (inactive).
Then `CC1(C)O[C@@H]2[C@H](O1)[C@@H](COS(=O)(=O)O)O[C@H]2n1ccc(=O)[nH]c1=O`, with -5.53% (inactive); and `O=C(NCc1ccccc1CN1CCCC1)c1cccc(S(=O)(=O)Nc2ccc(F)cc2)c1`, with 2.73% (inactive).
Take `CC(C(=O)Nc1ccc(S(=O)(=O)N2CCCC2)cc1)N(C)Cc1ccc(F)cc1` (centres undefined): the activation is 17.2% (inactive).
As for `CCOC(=O)[C@@H]1[C@H]2COc3cc(OC)ccc3[C@H]2N2C(=O)N(c3ccc(F)cc3)C(=O)[C@]12C`, the figure is -1.09% (inactive).
Then `CCCCn1nc(C(=O)Nc2cccc(C(=O)NC3CC3)c2)c2ccccc2c1=O`, with 17.8% (inactive); and `CC(=O)c1ccc(-c2ccc(Cn3c(C)nc4cc(N)c(C)nc43)cc2)cc1`, with 4.86% (inactive); and `CCN(CC)S(=O)(=O)c1ccc(N2CCOCC2)c(NC(=O)C(C)Oc2ccc(F)cc2)c1` (centres undefined), with 25.5% (inactive).
Then `CCOC(=O)[C@H]1[C@H]2COc3ccc(OC)cc3[C@@H]2N2C(=O)c3ccc(F)cc3NC(=O)[C@@]12C`, with 88.1% (active); and `O=C(NC1Cc2ccccc2C1)c1cc(COc2cccc(C(F)(F)F)c2)on1`, with 3.63% (inactive); and `CSCCC(NC(=O)c1ccco1)C(=O)NCCc1ccc(F)cc1` (centres undefined), with 0.184% (inactive).
On to `C=C(C)CNc1cc(S(=O)(=O)N2CCOCC2)ccc1Oc1ccccc1`, for which the activation was -6.07% (inactive).
For the molecule `COc1cc(OC)cc(-c2c(-c3cccs3)c3cc(-c4ccc(OC)cc4F)ccc3n2C)c1`, the activation is -2.36% (inactive).
As for `CCOC(=O)c1ccccc1NC(=O)COC(=O)C(Cc1c[nH]c2ccccc12)NC(C)=O` (centres undefined), the figure is 17.5% (inactive); as for `O=C(COC(=O)CCCN1C(=O)c2cccc3cccc(c23)C1=O)NC1CCS(=O)(=O)C1` (centres undefined), -0.543% (inactive); as for `O=C(NCC(=O)N1CCCCCCC1)c1ccccc1Cl`, 4.74% (inactive).
Then `COc1cccc(C(=O)Nc2nc3ccc(S(C)(=O)=O)cc3s2)c1`, with -1.41% (inactive); and `C[C@H](NC(=O)c1[nH]cnc1C(=O)Nc1nccs1)c1ccccc1`, with 3.08% (inactive); and `O=c1c2ccccc2ccc2ccc(P(=O)(O)O)cc12`, with -0.0431% (inactive).
Then `CCCN(CC(=O)NC(=O)NC1CCCCC1)CC(=O)Nc1cc(Cl)ccc1Cl`, with 3.99% (inactive); and `NC(=O)NC(CC(=O)NNC(=O)c1ccccn1)c1ccc(Cl)cc1` (centres undefined), with 0.614% (inactive); and `CCCCc1ccc(NS(=O)(=O)c2cccc(C(=O)N3CCCN(C)CC3)c2)cc1`, with -2.57% (inactive).
For the molecule `O=C(Nc1ccc(F)cc1)c1cc2c(s1)CCCC2`, the activation is 87.7% (active).
As for `O=C(CSc1nnc(CN2CCCC2)n1-c1ccc(F)cc1)c1ccc2c(c1)OCO2`, the figure is 4.88% (inactive); as for `O=C(O)/C=C/c1cn(Cc2ccccc2)nc1-c1cccs1`, 2.25% (inactive).
Then `CCN(CC)S(=O)(=O)c1ccc(OC)c(NC(=O)CCc2c(C)noc2C)c1`, with -1.51% (inactive); and `CNS(=O)(=O)c1cccc(C(=O)OCCCC(=O)c2ccccc2)c1`, with 4.36% (inactive).
As for `CO[C@H]1[C@@H]2C=CO[C@@H](O[C@H]3O[C@@H](CO)[C@H](O)[C@@H](O)[C@@H]3O)[C@@H]2[C@@]2(CO)O[C@@H]12`, the figure is -3.6% (inactive).
With `Cc1cc(C)n2nc(C(=O)Nc3cccc(S(=O)(=O)N4CCOCC4)c3)nc2n1`, the activation is 0.0473% (inactive).
Then `CC(OC(=O)Cc1ccc(F)cc1)C(=O)N1CCc2ccccc21` (centres undefined), with 16.3% (inactive).
As for `Cc1ccc(C2=NN(C)c3nc4ccccc4n3C2)cc1`, the activation was 84.2% (active).
As for `Cc1onc(C(=O)NN)c1-c1csc(COc2ccccc2)n1`, the figure is 2.64% (inactive).
As for `COc1ccc(CCn2c(=N)c(C(=O)NCC3CCCO3)cc3c(=O)n4cccc(C)c4nc32)cc1OC` (centres undefined), the figure is 4.61% (inactive); as for `COc1ccccc1-c1sc2ccccc2c1-c1ccc(Br)nc1`, 1.98% (inactive); as for `CC(C)(C)C(=O)CSc1ccc(S(=O)(=O)N2CCCC2)cn1`, 0.185% (inactive).
As for `COc1ccc(S(=O)(=O)N2CCN(CC(=O)N3c4ccccc4CC3C)CC2)cc1OC` (centres undefined), the figure is -0.777% (inactive).
As for `CCOc1ccc(NC(=O)COC(=O)C2CCC(=O)N2)c([N+](=O)[O-])c1` (centres undefined), the activation is 2.66% (inactive).
As for `Cc1ccc(CN2CC(C(=O)N3CCN(S(=O)(=O)c4ccccc4)CC3)CC2=O)cc1` (centres undefined), the figure is 0.927% (inactive).
`CCN(CC(=O)Nc1ccccc1OC)C(=O)CC1CC2CCC1C2` (centres undefined): the activation is 23.5% (inactive).
As for `S=C(NNC(=S)NC1CC2C=CC1C2)NC1CC2C=CC1C2` (centres undefined), the figure is 1.8% (inactive).
As for `Cc1cccn2c(=O)c3cc(C(=O)NCC4CCCO4)c(=N)n(Cc4ccc(F)cc4)c3nc12` (centres undefined), the figure is 84.1% (active); as for `O=C1/C(=C\c2ccsc2)NC(=S)N1c1ccccc1`, 2.57% (inactive); as for `Cc1ccc(C(=O)OCC(=O)Nc2ccc(Cl)cn2)cc1S(=O)(=O)N1CCOCC1`, 7.43% (inactive).
As to `CCN(CC(=O)Nc1ccc(OC)cc1)C(=O)CSCc1ccc(C)cc1`, the activation is 12.3% (inactive).
For the molecule `Cc1ccc(C(CC(=O)O)NC(=O)c2ccc(S(=O)(=O)N3CCCC3)cc2)cc1` (centres undefined), the activation is -0.421% (inactive).
Then `COC(=O)c1cc(Oc2ccc(S(=O)(=O)N3CCOCC3)cc2[N+](=O)[O-])cc(C(=O)OC)c1`, with -0.765% (inactive).
Then `CCOC(=O)c1sc(N)c(C#N)c1COC(=O)C1=COCCO1`, with -7.68% (inactive); and `CN(C(=O)CSc1nnc(-c2ccc3c(c2)OCO3)o1)C1CCS(=O)(=O)C1` (centres undefined), with 1.32% (inactive).
Take `COc1ccc(-c2csc(Cc3nc(O)cs3)n2)cc1`: the activation was 4.2% (inactive).
Then `CCc1ccc(/C=C2\SC(N3CCOCC3)=NC2=O)cc1`, with 89.7% (active).
With `Cc1cc(C(=O)COc2ccccc2Cl)c(C)n1C1CC1`, the activation is 26.9% (inactive).
Take `Oc1ccc(Cl)cc1C1C=C(c2ccc3c(c2)OCO3)NC(c2c(F)cccc2Cl)N1` (centres undefined): the activation was 2.17% (inactive).
Consider `N#Cc1cccc(NC(=O)C2CCCN(C(=O)c3ccc(Cl)cc3)C2)c1` (centres undefined), for which the activation was 11.9% (inactive).
With `Cc1ncoc1C(=O)NCCC(c1ccccc1)c1ccccc1`, the activation was 98.7% (active).
As for `CCCCN(CC(=O)Nc1cccc(S(=O)(=O)N2CCCC2)c1)Cc1nc2ccccc2c(=O)[nH]1`, the figure is 26.8% (inactive); as for `CCOc1cc(/C=C/C(=O)OCC(=O)NCCN2C(=O)CSC2=O)ccc1OCC(C)C`, 3.05% (inactive); as for `Cc1ccc(C(=O)NCC(c2cccs2)N(C)C)cc1S(=O)(=O)N1CCOCC1` (centres undefined), 10.3% (inactive).
Then `Cn1cccc1-c1nc2ccccc2n1C`, with -1.64% (inactive); and `CCN1C(=O)C(=O)N(CC(=O)Nc2cc(C)ccc2C)C1=O`, with -7.91% (inactive); and `CCOc1ccc(CCNC(=O)Nc2ccccc2)cc1OCC`, with 91.3% (active).
On to `Cc1nc(SCC(=O)NC2CCCCC2C)c(C#N)c(C)c1C` (centres undefined), for which the activation was 11% (inactive).
`Cc1ccc(C(=O)CN2C(=O)NC3(CCOc4ccccc43)C2=O)s1` (centres undefined): the activation was -5.77% (inactive).
As for `Cc1nc2c(c(=O)n1Cc1ccco1)c1nc3ccccc3nc1n2Cc1ccccc1`, the figure is 1.97% (inactive); as for `CCOC(=O)c1ccc(NC(=O)c2cccnc2)cc1`, -0.797% (inactive).

The values above are taken from PubChem BioAssay AID540275 (National Center for Advancing Translational Sciences (NCATS), 2011).
